Screening results from PubChem BioAssay.
HSF1 inh = HSF1 inhibition | activity change, negative = inhibition, % at 7.5 µM (by protocol) | NIH3T3-HGL HSE-luciferase, MG132-induced, luminescence 8 h; stronger effect = lower value | hit rate 0.77% among 300,000;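 active = more than half of replicate wells show activity change below -50%, luminescence cut by over half; inconclusive = some wells, but at most half, below -50%; inactive = no replicate well below -50%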;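 also: luciferase reports HSF-1 transcriptional activity via heat shock element; 0% = median of DMSO wells and -100% = zero luminescence signal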
TROY NFkB inh = blocks TROY-dependent signaling in reporter cells; Q293 LMP1-TROYcd NF-kB luciferase reporter, 4 h; inhibition, % at 10 µM; hit rate 0.98% among 360,000;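 active = compounds whose plate-normalised and pattern-corrected inhibition of the luciferase reporter signal at the single screening dose is 50% or more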
EBV LMP1 NFkB = reduces LMP1-driven NF-kappaB luciferase signal; LMP1-induced NF-kappaB luciferase reporter cells, luminescence; inhibition, % at 12.5 µM; hit rate 0.69% among 350,000; AID 504558; in the data active = inhibition above about 41%; inconclusive = no clear call, values can overlap the other calls;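 also: 0% = neutral control wells and 100% = reference inhibitor control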
TWEAK-Fn14 inh = inhibitors of TWEAK-Fn14 interaction signaling; TWEAK-stimulated Fn14 reporter cells, luciferase luminescence, 8 h; inhibition, % at 10 µM; hit rate 2% among 360,000; in the data active = inhibition above about 50%
HSF-1 act = increases HSF-1 driven luciferase reporter signal | NIH3T3-HGL HSF-1 luciferase reporter, MG132, 8 h; 100% = twice DMSO control signal | activation, % at 9 µM | hit rate 1.7% among 300,000;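 active = mean replicate activation of at least 50% with a set share of replicates each reaching 50%; inconclusive = only one of those two conditions met; inactive = mean below 50% and too few replicates reaching it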;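 also: 0% = median of the neutral control wells and 100% = twice that signal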
HSP90 refold inh = blocks HSP90-mediated luciferase refolding in reticulocyte lysate. inhibition, % at 5.6 µM. hit rate 0.91% among 290,000. Rabbit reticulocyte lysate, luciferase refolding luminescence, 3 h;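 active = inhibition above the screen-wide mean plus 3 SD, computed separately per campaign, cut at about 16% in these data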;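 also: 0% = DMSO wells and 100% = 60 µM geldanamycin wells; inhibitors lower the luminescence because luciferase stays unfolded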
* = called active by the depositor; u = inconclusive; x = no result given. Hits are enriched below; roughly 4.7% of the tested compounds scored in any of these assays.

SMILES	HSF1 inh	TROY NFkB inh	EBV LMP1 NFkB	TWEAK-Fn14 inh	HSF-1 act	HSP90 refold inh
COCCNC(=O)Cn1nc(-c2ccccc2OC)ccc1=O	-4	22	4	-6	-10	3
CC(=O)N(C)C1=C(N2CCOCC2)C(=O)c2ccccc2C1=O	-4	32	30	74*	15	4
Clc1cc(Cl)cc(Nc2ccccc2CN(C/C=C/c2ccc3c(c2)OCO3)Cc2ccccc2)c1	x	-10	-27	-2	x	x
C(=Cc1c[nH]c2ccccc12)c1ccc2ccccc2n1	x	33	13	73*	x	x
COCCCn1c(-c2ccc(S(=O)(=O)N3CCOCC3)cc2)csc1=Nc1ccccc1	-5	29	28	71*	-7	-3
CSCCC(NC(=O)CCC(=O)OCC(=O)[C@@]1(O)CCC2[C@@H]3CCC4=CC(=O)C=C[C@]4(C)C3[C@@H](O)C[C@@]21C)C(=O)O (stereo not given in full)	-52*	-2	6	-21	-59	-4
O=C([C@H]1O[C@@H](n2ccc(=O)[nH]c2=O)[C@H](O)[C@@H]1O)N1CCN(Cc2ccccn2)CC1	x	-7	x	5	x	x
Fc1ccc(NC(=S)Nc2cccc3ccccc23)cc1	-37	45	-20	31	-45	2
Cc1cccc(CN2CCN(C3CN(Cc4cn(Cc5ccccc5)nn4)S(=O)(=O)C3)CC2)c1 (stereo not given)	x	16	x	-7	x	x
O=C(NC(Cc1cn(Cc2ccccc2)cn1)C(=O)O)OCC1c2ccccc2-c2ccccc21 (stereo not given)	x	10	x	-18	x	x
CN(C)c1ccc(/C=C/c2ccc3ccccc3n2)cc1	-85*	76*	76*	99*	-87	84*
Cc1cc([N+](=O)[O-])ccc1NC(=O)/C=C/c1cccs1	14	-56	-11	-8	24	-2
CN(C)c1ccc(NC(=O)c2cccc(C(=O)Nc3ccc(N(C)C)cc3)n2)cc1	x	11	4	51*	x	-3
CC(=O)N1CCC(=NNC(=O)c2cccs2)CC1	19	-58	-3	-28	55*	-11
O=C(CC(c1ccco1)S(=O)(=O)c1ccccc1)c1ccccc1 (stereo not given)	65	-55	6	-19	85*	0
O=C(Nc1ccc(Cl)cn1)c1ccc([N+](=O)[O-])o1	96	-30	-2	0	140*	-4
COc1ccc(NC(=O)CCNC(=O)Cn2ccc3ccccc3c2=O)cc1OC	-3	-5	-1	24	0	-5
O=C(O)c1ccc(Cl)c(NC(=O)C2CCN(S(=O)(=O)c3cccs3)CC2)c1	x	21	9	-38	x	x
CC1=Nc2ccccc2/C1=C\c1sc(Nc2ccc(C)cc2)nc1O	10	26	9	55*	19	-6
CNc1ncnc2c1ncn2[C@@H]1O[C@H](CO)[C@@H](O)[C@H]1O	x	10	55*	-44	x	x
C[n+]1ccc(/C=C/c2ccccc2O)c2ccccc21	-6	12	13	-4	1	1
CC(C)NC(=O)N(C)C[C@H]1Oc2c(NC(=O)Nc3ccc4c(c3)OCO4)cccc2C(=O)N([C@H](C)CO)C[C@@H]1C	x	-15	83*	4	x	x
CCc1ccc(NC(=O)c2ccc(F)c(S(=O)(=O)NCC3COc4ccccc4O3)c2)cc1 (stereo not given)	-6	44	13	62*	5	0
O=C1NC[C@H](CCCCN2C[C@H](Cc3ccccc3)N(CCC3CCCCC3)C(=O)C2=O)N(CCc2ccc(O)cc2)C1=O	x	6	x	12	x	x
O=C(Nc1ccc(S(=O)(=O)N2CCOCC2)cc1)c1cc(-c2cc(Cl)ccc2O)n[nH]1	16	69*	-5	91*	28	8
SMILES	HSF1 inh	TROY NFkB inh	EBV LMP1 NFkB	TWEAK-Fn14 inh	HSF-1 act	HSP90 refold inh
COc1cccc(C2c3c(oc4ccccc4c3=O)C(=O)N2CCCN(C)C)c1OC (stereo not given)	36	-20	0	22	66*	3
Nc1ccc2nc3c(=O)n(CCc4ccccc4)c(=O)[nH]c3nc2c1	7	-34	x	1	20	-1
Cc1nc(-[n+]2nc(-c3ccncc3)nn2-c2ccccc2)sc1C	x	-35	x	-10	x	x
Cc1ccc(OCC(=O)NCCNC(=O)c2ccco2)cc1C	u	-4	2	52*	-61	-3
N#Cc1ccccc1COc1ccc(/C=C/C(=O)O)cc1	-18	29	25	74*	-15	12
O=[N+]([O-])c1cc(CN2CCN(c3ccccc3)CC2)c(O)c2ncccc12	u	10	80*	7	-56	4
